Results filed as inconclusive are left out. Unmarked numbers belong to inactive results. Activity calls are given as the source filed them. Calls follow the shape of the dose curve; as a rule, active = well fitted cell-killing curve with a large enough effect; inconclusive = small, poorly fitted or top-dose-only effect; inactive = flat fitted curve, though single readings scatter.
Assay: MultiTox-Fluor Cytotoxicity Assay - LYMP1-001 - Live Cells (AID 947);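 as to activity change, negative = cytotoxicity: 0% = DMSO only and full inhibition = tetraoctylammonium bromide control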
Conditions: LYMP1-001 lymphoblastoid cells, live-cell protease fluorescence viability; series mostly up to 92.2 µM; activity change, negative = cytotoxicity: at the top concentration
Text: NIH Chemical Genomics Center [NCGC]
NIH Molecular Libraries Screening Centers Network [MLSCN]
National Institutes of Environmental Health Sciences [NIEHS]
National Toxicology Program [NTP]
We have developed a 1536-well cell-based assay for quantitative high throughput screening (qHTS) against a number of cell lines to determine in vitro cytotoxicity of small molecules. This particular assay uses a human lymphoblastoid cell line (LYMP1-001) purchased from Coriell Institute.
NCGC Assay Protocol Summary:
The MultiTox-Fluor Cytotoxicity Assay (Promega) is a homogeneous method to simultaneously measure the relative number of live and dead cells in culture by detecting changes in cell membrane integrity. There are two fluorogenic peptide substrates in the assay reagent. Viable cells are determined when the cell-permeant substrate (GF-AFC) enters the cell and is cleaved by protease from live cells resulting in liberated fluorophore. This live-cell protease activity restricted to viable cells is proportional to cell number. The dead cells are determined by using fluorogenic cell-impermeant peptide substrate (bis-AAF-R110) which cleaved by dead cell proteases leaking from damaged cell membrane.
Using the MultiTox-Fluor Cytotoxicity Assay, the relative number of live cells was measured in the lymphoblastoid cell line with complete culture medium following compound treatment for 16 hours. The assay was performed in opaque black Kalypsys 1536-well plates. In the screen, tetraoctylammonium bromide was used as positive control. Library compounds were measured for their ability to cause acute toxicity in the cell line, as reflected by a decrease in live cell protease activity, in a concentration-dependent manner. […] AC50 values were determined from concentration-response data modeled with the standard Hill equation.
qHTS protocol for MultiTox-Fluor Cytotoxicity assay
[Step] [Parameter] [Value] [Description]
1. Reagent; 5 uL; 2500 lymphoblastoid cells/well
2. Time; 5 hr; 37 C incubation
4. Controls; 23 nL; Tetraoctylammonium bromide 6.4pM to 92 uM
5. Time; 16 hr; 37 C incubation
6. Reagent; 5 uL; MuliTox-Fluor Assay reagent
7. Time; 60 min; Room Temperature
8. Detection; live-cell fluorescence (Ex/Em=405/510); EnVision plate reader
Keywords: cell viability, cytotoxicity, lymphoblastoid cell line, fluorescence, NTPHTS, NTPHTS_NCGC, NIEHS, EPA, DSSTox, MLSMR, MLSCN, NIH Roadmap, qHTS, NCGC
Potency is read from the fitted curve at half-maximal effect.

SMILES	activity change, negative = cytotoxicity [%]	Potency
CCCCC(CC)COC(=O)c1ccccc1C(=O)OCC(CC)CCCC (stereo not drawn)	5.84	
Nc1ccc(Sc2ccc(N)cc2)cc1	-16.8	
O=C(O)C(Cl)Cl	5.03	
CN(C)[C@@H]1C(=O)C(C(N)=O)=C(O)[C@@]2(O)C(=O)C3=C(O)c4c(O)cccc4[C@@](C)(O)[C@H]3[C@H](O)[C@@H]12	-2.66	
CCOCCOC(C)=O	2.99	
O=[N+]([O-])c1cc([N+](=O)[O-])c2ccccc2c1	2.92	
c1cc2ccc3cccc4ccc(c1)c2c34	-15.6	
O=S(=O)(c1ccc(Cl)cc1)c1ccc(Cl)cc1		inactive
CN(C)NC(=O)CCC(=O)O	-20.3	
C1CCC(NC2CCCCC2)CC1		inactive
Cc1cc(O)ccc1Cl	-1.17	
Nc1ccc([N+](=O)[O-])cc1	-24.5	
Nc1ccc(Cl)cc1	0.476	
CCCCCCCCc1ccc(O)cc1	16.8	
COc1ccc(C(c2ccc(OC)cc2)C(Cl)(Cl)Cl)cc1		inactive
O=[N+]([O-])c1c2ccccc2cc2ccccc12	15.8	
CC(C)(O)C(=O)Nc1ccc([N+](=O)[O-])c(C(F)(F)F)c1	-3.88	
C=CC(=O)NCNC(=O)C=C	11.1	
COC(C)(C)CCCC(C)C/C=C/C(C)=C/C(=O)OC(C)C (stereo not drawn)	10.1	
Nc1ccc(Cl)cc1N	-12.9	
CC(=O)[O][Hg][c]1ccccc1		5.01 µM (active)
CCCCOC(=O)c1ccccc1C(=O)OCc1ccccc1	25	
O=[N+]([O-])c1c(Cl)c(Cl)cc(Cl)c1Cl	-4.37	
